Bioassay records: PubChem, The Scripps Research Institute Molecular Screening Center
In the library only some 0.84% were active in any assay of this set; here they are far more common.
SRC2 TRFRET art = flags TR-FRET format artefacts in PPARgamma SRC-2 recruitment agonist screen. TR-FRET artefact counter-screen; hits give high values. TR-FRET ratio at 8 µM. AID 1049. 200,000 tested, 0.4% active; in the data active = TR-FRET ratio above about 2000
SRC3 TRFRET art = TR-FRET artefact, counter-screen to PPARgamma/SRC-3 agonist assay | PPARgamma/SRC-3 format; hits give high values | TR-FRET ratio at 8 µM | 99,000 tested, 0.39% active | AID 1048; in the data active = TR-FRET ratio above about 2000
PPARg SRC-2 ag = agonists of SRC-2 recruitment by human PPARgamma; P37231; PPARgamma LBD-SRC-2 recruitment, biochemical; activation, % at 8 µM; 200,000 tested, 0.34% active; AID 1032
Target sequence (P37231 whole entry, looked up, the tested form may be a part): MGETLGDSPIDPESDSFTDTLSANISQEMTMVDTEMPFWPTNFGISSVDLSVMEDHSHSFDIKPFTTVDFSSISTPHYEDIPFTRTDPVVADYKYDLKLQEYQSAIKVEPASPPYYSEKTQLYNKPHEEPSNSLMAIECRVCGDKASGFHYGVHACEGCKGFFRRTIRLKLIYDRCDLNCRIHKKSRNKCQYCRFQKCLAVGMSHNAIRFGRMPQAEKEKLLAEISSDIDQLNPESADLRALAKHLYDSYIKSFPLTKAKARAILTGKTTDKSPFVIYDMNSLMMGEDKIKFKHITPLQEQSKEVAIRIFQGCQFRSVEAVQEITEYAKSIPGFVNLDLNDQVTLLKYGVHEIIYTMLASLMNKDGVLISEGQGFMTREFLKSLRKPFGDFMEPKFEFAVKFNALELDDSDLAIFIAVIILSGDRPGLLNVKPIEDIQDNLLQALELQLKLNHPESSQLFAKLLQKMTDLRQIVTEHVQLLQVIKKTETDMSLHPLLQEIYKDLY
PPARg SRC-1 ag = PPARgamma-driven SRC-1 recruitment agonism. P37231. PPARgamma-SRC-1 coactivator recruitment biochemical assay. activation, % at 8 µM. 200,000 tested, 0.41% active; in the data active = activation above about 19%
SRC1 TRFRET art = TR-FRET artefact, counter-screen to PPARgamma/SRC-1 agonist assay | TR-FRET detection artefact counter-screen, emission ratio; hits give high values | TR-FRET ratio at 8 µM | 99,000 tested, 0.34% active; in the data active = TR-FRET ratio above about 2300
PPARg SRC-3 ag = PPARgamma-driven SRC-3 recruitment agonism; 200,000 tested, 0.26% active; activation, % at 8 µM; biochemical PPARgamma/SRC-3 coactivator recruitment assay; in the data active = activation above about 23%
PPARg SRC2 ag = confirmation of agonists of SRC-2 recruitment by human PPARgamma. shares compounds with PPARg SRC-3 ag. 790 tested, 52% active. biochemical SRC-2 recruitment by PPARgamma. activation, % at 8 µM
PPARg SRC1 conf = human PPARgamma SRC-1 recruitment agonism, confirmation; shares compounds with PPARg SRC-3 ag; 790 tested, 43% active; AID 1300; activation, % at 8 µM; PPARgamma–SRC-1 coactivator recruitment biochemical assay; in the data active = activation above about 20%
PPARg SRC3 conf = human PPARgamma SRC-3 recruitment agonism, confirmation. shares compounds with PPARg SRC-3 ag. 790 tested, 29% active. AID 1301. activation, % at 8 µM. biochemical PPARgamma-SRC-3 coactivator recruitment, agonist mode; in the data active = activation above about 24%
Numbers stand for hits. Cut-off read from the data, not from the text of the source, unless noted: active = activation above about 22%; inactive = the rest.

CC(C)CC(=O)NC(=S)Nc1cccc2nsnc12 was read as SRC2 TRFRET art 3677, SRC3 TRFRET art 4035, PPARg SRC-2 ag 87, PPARg SRC-1 ag 135, SRC1 TRFRET art 5013, PPARg SRC-3 ag 62, PPARg SRC2 ag 137, PPARg SRC1 conf 105 and PPARg SRC3 conf 81.
Screening O=C(O)Cc1cc(C(=O)Nc2ccc(Br)cc2)sc1-c1ccccc1 returned SRC2 TRFRET art 2211, SRC3 TRFRET art 2260, PPARg SRC-2 ag 22.5, PPARg SRC-1 ag 33.1, SRC1 TRFRET art 2611, PPARg SRC-3 ag inactive, PPARg SRC2 ag inactive, PPARg SRC1 conf inactive and PPARg SRC3 conf inactive.
For Cc1cc(-c2cccc(Br)c2)c(C#N)c(N)n1 the results were SRC2 TRFRET art inactive, SRC3 TRFRET art inactive, PPARg SRC-2 ag 25, PPARg SRC-1 ag 22, SRC1 TRFRET art 2711, PPARg SRC-3 ag inactive, PPARg SRC2 ag inactive, PPARg SRC1 conf inactive and PPARg SRC3 conf inactive.
Brc1cc(Br)c2nc(-c3ccc(N4CCOCC4)cc3)ccc2c1 was read as SRC2 TRFRET art 2276, PPARg SRC-2 ag 22.4, PPARg SRC-1 ag 24.6, PPARg SRC-3 ag 34.6, PPARg SRC2 ag 24.0, PPARg SRC1 conf inactive and PPARg SRC3 conf inactive.
Screening NC(=O)c1ccccc1NC(=S)NC(=O)c1ccc(Br)o1 returned SRC2 TRFRET art inactive, SRC3 TRFRET art inactive, PPARg SRC-2 ag inactive, PPARg SRC-1 ag inactive, SRC1 TRFRET art inactive and PPARg SRC-3 ag inactive.
Screening CCOc1cccc(C2C(C(=O)c3ccc(C)o3)=C(O)C(=O)N2c2nccs2)c1 (stereo unspecified) returned SRC2 TRFRET art 2000, PPARg SRC-2 ag 27.5, PPARg SRC-1 ag 22.4, PPARg SRC-3 ag inactive, PPARg SRC2 ag inactive, PPARg SRC1 conf inactive and PPARg SRC3 conf inactive.
For O=C(Nc1nc2c(s1)CN(Cc1ccccc1)CC2)c1cccc(S(=O)(=O)N2CCc3ccccc32)c1 the results were SRC2 TRFRET art 4126, PPARg SRC-2 ag inactive, PPARg SRC-1 ag 36.9, PPARg SRC-3 ag 38.6, PPARg SRC2 ag 50.0, PPARg SRC1 conf 41.1 and PPARg SRC3 conf 30.0.
For CCn1c(=O)cc(SCC(=O)N2CCN(c3ccccn3)CC2)c2ccccc21 the results were SRC2 TRFRET art 2505, SRC3 TRFRET art 2355, PPARg SRC-2 ag 35, PPARg SRC-1 ag 39, SRC1 TRFRET art 3018, PPARg SRC-3 ag inactive, PPARg SRC2 ag 50, PPARg SRC1 conf 34 and PPARg SRC3 conf 34.
`CC(=O)c1cnc(-c2ccccc2Cl)s1` gave SRC2 TRFRET art inactive, SRC3 TRFRET art inactive, PPARg SRC-2 ag inactive, PPARg SRC-1 ag 21.9, SRC1 TRFRET art inactive, PPARg SRC-3 ag inactive, PPARg SRC2 ag inactive, PPARg SRC1 conf inactive and PPARg SRC3 conf inactive.
Screening CCc1c(C)nc2ncnn2c1Nc1ccc(C(C)=O)cc1 returned SRC2 TRFRET art inactive, PPARg SRC-2 ag inactive, PPARg SRC-1 ag inactive and PPARg SRC-3 ag inactive.
CC(C)OC(=O)CCCN1C(=O)c2ccc(N)cc2C1=O was read as SRC2 TRFRET art inactive, PPARg SRC-2 ag 23, PPARg SRC-1 ag inactive, PPARg SRC-3 ag inactive, PPARg SRC2 ag inactive, PPARg SRC1 conf inactive and PPARg SRC3 conf inactive.
Screening COc1ccc2cc(C#N)c(SCC(=O)NNC(=O)Cc3ccccc3)nc2c1 returned SRC2 TRFRET art 2781, PPARg SRC-2 ag 49, PPARg SRC-1 ag 32, PPARg SRC-3 ag inactive, PPARg SRC2 ag 54, PPARg SRC1 conf 42 and PPARg SRC3 conf 37.
`Cc1ccc(C2CC(c3ccccc3)=NN2C(=S)Nc2ccccc2)o1` (stereo unspecified) gave SRC2 TRFRET art inactive, PPARg SRC-2 ag inactive, PPARg SRC-1 ag inactive and PPARg SRC-3 ag inactive.
`CCC(Oc1ccccc1)C(=O)Nc1ccccn1` (stereo unspecified) gave SRC2 TRFRET art inactive, PPARg SRC-2 ag inactive, PPARg SRC-1 ag inactive and PPARg SRC-3 ag inactive.
`CCCc1cc(=O)oc2cc(C)cc(O)c12` gave SRC2 TRFRET art 2043, PPARg SRC-2 ag 27.6, PPARg SRC-1 ag inactive, PPARg SRC-3 ag 27.1, PPARg SRC2 ag inactive, PPARg SRC1 conf inactive and PPARg SRC3 conf inactive.
